Shown are actives, neighbours in structure and some others; about 2.1% of the full set was active somewhere.
YB-1 expression – YB-1 expression inhibition | U2OS, qRT-PCR YB-1 vs CDIP delta delta Cp, 16 h; active compounds read high; zero = DMSO, each unit about twofold | delta delta Cp (YB-1 minus CDIP) (test concentration not listed) | 30,000 tested, 0.37% active | AID 434959;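 active = delta delta Cp rounded down to an integer at or above 3, about 3 SD of DMSO wells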;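 note: higher means less YB-1 transcript or more CDIP transcript relative to DMSO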
ROS inducer – cancer cell ROS induction; ROS induction (% of piperlongumine), % at 10 µM; AID 624156; 46,000 tested, 2% active; U2OS ROS induction, H2DCF-DA fluorescence; in the data active = ROS induction above about 79%, passing the limit was not always enough;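 note: 0% = DMSO vehicle median and 100% = reference compound median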
Active calls of the source: *; nt = not tested or not shown.

SMILES | YB-1 expression | ROS inducer
C[C@@H]1CN([C@H](C)CO)C(=O)c2cc(NC(=O)C3CC3)ccc2O[C@H]1CN(C)C(=O)NC1CCCCC1 | -0.021 | -7
C=CCNC(=O)[C@@H]1[C@H]2C(=O)O[C@H](c3ccccc3)[C@H](c3ccccc3)N2[C@H](c2ccccc2OCCO)[C@@]12C(=O)N(C(=O)OCCOC)c1ccc(C#CCC(C(=O)OC)C(=O)OC)cc12 | 0.53 | 110*
Cc1ccc2cc3c(N)nn(C(=O)c4ccccc4F)c3nc2c1 | nt | 17
C[C@@H]1CN([C@H](C)CO)C(=O)Cc2cc(NC(=O)Nc3ccccc3)ccc2O[C@@H]1CN(C)Cc1ccc(C(=O)Nc2ccccc2N)cc1 | 0.27 | 102*
Cc1cc2nc(SCc3ccccc3C#N)[nH]c2cc1C | nt | 127*
CCN(CC(=O)Nc1cccc(C)c1)S(=O)(=O)c1ccc(Br)cc1 | nt | 131*
COc1ccc(-c2cnc3c(c2)C(=O)N([C@H](C)CO)C[C@H](C)[C@H](CN(C)C(=O)Nc2ccc4c(c2)OCO4)O3)cc1 | 0.037 | 33
COc1ccc(NC(=O)Nc2ccc3c(c2)C(=O)N([C@H](C)CO)C[C@H](C)[C@@H](CN(C)Cc2ccc(C(=O)O)cc2)OCCCC[C@@H](C)O3)cc1 | -0.26 | 48
Cc1ccc(S(=O)(=O)c2cn(Cc3cccc(Cl)c3)c3cc4c(cc3c2=O)OCO4)cc1 | nt | 98*
C=CCNC(=O)[C@H]1[C@@H]2C(=O)O[C@@H](c3ccccc3)[C@@H](c3ccccc3)N2[C@@H](c2ccc(O)cc2)[C@]12C(=O)N(C(=O)OCCOC)c1ccc(C#CCC(C(=O)OC)C(=O)OC)cc12 | -0.34 | 59
Cc1ccc(C(C)C)c(OCCNC(=O)Nc2ccc(Br)cc2)c1 | nt | -21
C[C@@H]1CN([C@@H](C)CO)C(=O)c2cc(NC(=O)C3CCCCC3)ccc2O[C@H]1CN(C)C(=O)Nc1cccc2ccccc12 | 5.6* | 13
Cc1ccc(N(Cc2ccc(C(=O)O)cc2)S(C)(=O)=O)cc1C | nt | 6
COCCOC(=O)N1C(=O)[C@@]2(c3cc(C#CC4=CCCCC4)ccc31)[C@H](c1ccccc1OCCO)N1[C@H](c3ccccc3)[C@H](c3ccccc3)OC(=O)[C@H]1[C@@H]2C(N)=O | -0.06 | 84*
C=C1C(=O)O[C@H]2C3=C(C)CCC[C@]3(C)C(=O)C[C@@H]12 | -0.036 | 84*
C=C(C(=O)O)[C@@H]1CC[C@@]2(C)CC[C@@H](O)C(=C)C2C1 (stereo partly specified) | 3.6* | 51
CC(C)c1cc(NC(C)c2ccccc2)n2c(nc3ccccc32)c1C#N (stereo unspecified) | nt | 257*
NC(=O)c1ccccc1NC(=O)c1cccc(COc2ccc3c(c2)CCC3)c1 | nt | 53
COc1ccc([Si](C)(C)[C@@H]2[C@@H](CCO)O[C@]3(C(=O)N(Cc4ccccc4)c4ccc(NC(C)=O)cc43)[C@H]2C)cc1 | 0.45 | 67
C[C@@H]1CCCCO[C@@H](CN(C)S(=O)(=O)c2ccc(F)cc2)[C@@H](C)CN([C@H](C)CO)C(=O)c2cc(NS(=O)(=O)c3ccc(F)cc3)ccc2O1 | 0.3 | 69
COc1ccc(CN(C)C[C@H]2OCCCC[C@@H](C)Oc3ccc(NS(=O)(=O)c4ccc(F)cc4)cc3C(=O)N([C@H](C)CO)C[C@@H]2C)cc1 | 0.077 | 27
CCC(C)NC(=O)c1ccc(Sc2ccc(Cl)cc2)c(NC(C)=O)c1 (stereo unspecified) | nt | -7
Cc1[nH]n(-c2ccccc2)c(=O)c1/C=C1\C=NN=C1c1ccccc1 | -0.49 | 106*
Cc1cc(C)c(S(=O)(=O)N2CCc3ccccc32)c(C)c1 | nt | 105*
O=C(CN1C(=O)CC(c2ccccc2)S(=O)(=O)c2ccccc21)NC1CCCCC1 (stereo unspecified) | nt | -4
SMILES | YB-1 expression | ROS inducer
C[C@H]1CN([C@@H](C)CO)C(=O)Cc2cc(NC(=O)Cc3cn(C)c4ccccc34)ccc2O[C@H]1CN(C)Cc1ccc(Oc2ccccc2)cc1 | 0.014 | 0
CC1(C)C=Cc2c(c3occc3c3oc(-c4ccccc4)cc(=O)c23)O1 | 0.19 | 223*
CC1CC(=O)N(c2cc(C(F)(F)F)cc(C(F)(F)F)c2)C1=O (stereo unspecified) | nt | -11
CCOC(=O)c1cnc2c(cnn2CC)c1NN=C(C)C | 4.9* | 7
COc1ccc(CNC(=O)Cn2ccc3ccccc3c2=O)cc1 | nt | -13
COc1ccc(CC(=O)c2ccc(O)cc2O)cc1 | 0.15 | 2
C[C@@H]1CCCCO[C@H](CN(C)C(=O)Nc2cccc3ccccc23)[C@@H](C)CN([C@H](C)CO)C(=O)c2cc(NS(=O)(=O)c3ccc(Cl)cc3)ccc2O1 | 15* | 89*
Nc1c(C(=O)NCC2CCCO2)sc2ccc(S(=O)(=O)N3CCCCC3)cc12 (stereo unspecified) | nt | -12
COc1cccc(-c2cnc3c(c2)C(=O)N([C@H](C)CO)C[C@H](C)[C@H](CN(C)C(=O)Nc2ccc(F)cc2)O3)c1 | -0.35 | 29
Cc1ccccc1CS(=O)(=O)Cc1ccc(C(=O)NC2CC2)o1 | nt | -4
O=S(=O)(/N=c1\cc(-c2ccccc2)ss1)c1ccccc1 | nt | 6
COc1cc2c(cc1OC)CN(C(=O)[C@@H]1[C@H]3C(=O)O[C@H](c4ccccc4)[C@H](c4ccccc4)N3[C@H](c3ccccc3OCCO)[C@@]13C(=O)Nc1ccc(C#CCNC(N)=O)cc13)CC2 | 0.11 | 18
CCOc1ccccc1NC(=O)c1ccco1 | nt | 3
COc1cc(O)c2c(=O)c(-c3ccc(O)cc3)coc2c1 | 3* | 16
O=C1O[C@@H](c2ccccc2)[C@@H](c2ccccc2)N2[C@@H](c3ccc(OCCO)cc3)[C@]3(C(=O)Nc4ccccc43)[C@@H](C(=O)NC[C@H](O)c3ccccc3)[C@H]12 | -0.17 | 103*
COCCOC(=O)N1C(=O)[C@@]2(c3cc(C#Cc4ccc(OC)cc4)ccc31)[C@H](C(=O)NC[C@H](O)c1ccccc1)[C@H]1C(=O)O[C@H](c3ccccc3)[C@H](c3ccccc3)N1[C@@H]2c1ccc(OCCO)cc1 | 0.24 | 13
O=C(COc1ccccc1Cl)Nc1cccc(NC(=O)c2ccco2)c1 | nt | -6
C=C1C(=O)O[C@@H]2C=C(C)[C@@H]3CC[C@@](C)(O)[C@@H]3C[C@H]12 | 0.073 | -3
Cc1ccc(-c2nnc3c4ccccc4c(C)nn23)cc1S(=O)(=O)NC(C)c1ccccc1 (stereo unspecified) | nt | -4
C=CC[n+]1ccc(/C=C/c2ccccc2O)c2ccccc21 | nt | 17
O=S(=O)(NCC1CCN(Cc2ccc(OCCO)cc2)CC1)c1cc(C(F)(F)F)ccc1Cl | 0.53 | 14
C[C@@H]1CCCCO[C@@H](CN(C)Cc2ccc(C(F)(F)F)cc2)[C@@H](C)CN([C@H](C)CO)C(=O)c2cc(NC(=O)c3ccccc3)ccc2O1 | -0.45 | 71
C[C@H]1CN([C@@H](C)CO)C(=O)Cc2cc(NC(=O)Cc3ccccc3)ccc2O[C@@H]1CN(C)CC1CCCCC1 | 0.032 | 108*
